Experimental findings from PubChem BioAssay (Tox21) are described below.

A short description of assay [1]: qHTS assay for small molecules that induce genotoxicity in human embryonic kidney cells expressing luciferase-tagged ATAD5 (AID 651632). Further: nearly all actives have a fitted effect of over 15% in size. Further: potency means the concentration at half of the fitted maximal effect. The method, boiled down:
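Increased luciferase signal from ATAD5-tagged reporter cells indicates DNA-damage-driven ATAD5 induction. HEK293T cells are treated for 16 hr at 37C before detection with Amplite.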
For orientation: Quantitative high-throughput screening tests each substance at several concentrations.

Assay [2] in a line: qHTS assay for small molecule agonists of the p53 signaling pathway - cell viability (AID 651633; calls by dose curve; further: nearly all actives have a fitted effect of over 30% in size; further: potency means the concentration at half of the fitted maximal effect). The essentials: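 Viability counter-read: CellTiter-Glo luminescence (30 min, room temperature) in the same p53RE-bla plates. These plates had been exposed to compounds for 16 h at 37 C.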
The nature of assay [3]: qHTS assay for small molecules that induce genotoxicity in human embryonic kidney cells expressing luciferase-tagged ATAD5 - cell viability (AID 651634; calls by dose curve; further: nearly all actives have a fitted effect of over 25% in size; further: potency means the concentration at half of the fitted maximal effect). The method, boiled down: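 Cytotoxicity counterscreen in HEK293T cells bearing an ATAD5-luciferase reporter: live-cell protease activity measured by CellTiter-Fluor fluorescence after 15.5 hr compound exposure.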
Assay [4] is described as follows: qHTS assay for small molecule disruptors of the mitochondrial membrane potential - cell viability (AID 720634; calls by dose curve; further: nearly all actives have a fitted effect of over 20% in size; further: potency means the concentration at half of the fitted maximal effect). The method, boiled down:
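After overnight attachment at 37 C, HepG2 cells received compound or DMSO vehicle for 1 hr. Viability is then taken from ATP-driven luminescence following a 30 min room-temperature CellTiter-Glo step.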

Assay [5] is described as follows: qHTS assay for small molecule disruptors of the mitochondrial membrane potential (AID 720635). Further: potency means the concentration at half of the fitted maximal effect. The method, boiled down:
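Mitochondrial membrane potential tracked with Mito-MPS dye, red aggregates (ex 540/em 590 nm) against green monomers (ex 490/em 535 nm). Compound treatment 1 hr at 37C, dye 30 min in HepG2.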

Assay [6] can be described thus: qHTS assay to test for compound auto fluorescence at 590 nm (red) in HepG2 cells (AID 720674). The method, boiled down:
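1 hr compound incubation on HepG2 cells, 37 C, 5% CO2; plate read ex 540 nm / em 590 nm; intensities reported as Rose Bengal sodium equivalents.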

The nature of assay [7]: qHTS assay to test for compound auto fluorescence at 535 nm (green) in HepG2 cells (AID 720675).
Assay [8] can be described thus: qHTS assay to test for compound auto fluorescence at 460 nm (blue) in HEK293 cells (AID 720678). The method, boiled down: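 HEK293, 2,000 cells/well, 10% dialyzed FBS; attach 4-5 hr 37C; pin compound or DMSO; o/n 37C/5% CO2; fluorescence 405/460 nm; triamterene-equivalent units.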
Assay [9] is described as follows: qHTS assay to test for compound auto fluorescence at 590 nm (red) in HEK293 cells (AID 720679). The essentials: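 Intensity at 540nm excitation and 590nm emission is reported as Rose Bengal sodium-equivalent autofluorescence. Measurements followed overnight exposure (37C, 5% CO2) of HEK293 cells, 2,000 per well, to 23 nL compound.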

Where “and” joins values, the source holds several entries; their conditions need not be identical. Equal entries are not always repeated. Results filed as inconclusive are left out. Calls of active or inactive are those of the source. Unless noted, the call rests on the fitted dose curve; in most records, active means well fitted curve in the direction sought with a large enough effect in the repeat runs; inconclusive means weak or mixed curves; inactive means no such curve, though single readings can be large; an effect the other way counts as inactive or inconclusive.

As for `O=[n+]1ccn([O-])c2ccccc21`, the Potency result in assay [1], in assay [2], in assay [3], in assay [4], in [5] and in assay [6] was “inactive” each time. Moreover, the Potency entry in assay [7], in assay [8] and in assay [9] was “inactive” in each case.

`O=S(O)CNc1ccc(S(=O)(=O)c2ccc(NCS(=O)O)cc2)cc1`: the Potency entry in [1], in assay [2], in assay [3], in assay [4], in assay [5] and in [6] was “inactive” each time. The Potency result in assay [7], in assay [8] and in assay [9] was “inactive” each time.

As to `CS(=O)(=O)NC(=O)CCC/C=C\C[C@H]1C(=O)C[C@@H](O)[C@@H]1/C=C/[C@H](O)COc1ccccc1`, the Potency result in assay [1], in assay [2], in [3], in assay [4], in assay [5] and in assay [6] was “inactive” each time. The Potency entry in [7], in assay [8] and in assay [9] was “inactive” each time.

As for `Cn1c(=O)c2c(ncn2CCOC(=O)C(C)(C)Oc2ccc(Cl)cc2)n(C)c1=O`, the Potency result in [1], in assay [2], in assay [3], in [4], in assay [5] and in assay [6] was “inactive” throughout. The Potency entry in [7], in [8] and in assay [9] was “inactive” in each case.

Turning to `C#C[C@]1(O)CC[C@H]2[C@@H]3CCC4=CC(=O)CC[C@@H]4[C@H]3C(=C)C[C@@]21CC`, the Potency entry in assay [1], in assay [2], in [3], in [4], in [5] and in assay [6] was “inactive” each time. The Potency entry in assay [7], in assay [8] and in assay [9] was “inactive” each time.

In the case of `CO[C@H]1C[C@@H]2CC[C@@H](C)[C@@](O)(O2)C(=O)C(=O)N2CCCC[C@H]2C(=O)O[C@H]([C@H](C)C[C@@H]2CC[C@@H](OC(=O)C(C)(CO)CO)[C@H](OC)C2)CC(=O)[C@H](C)/C=C(\C)[C@@H](O)[C@@H](OC)C(=O)[C@H](C)C[C@H](C)/C=C/C=C/C=C/1C`, the Potency result in assay [1], in [2], in assay [3], in assay [4], in assay [5] and in [6] was “inactive” in each case. The Potency entry in [7], in assay [8] and in [9] was “inactive” in each case.

For the compound `CSc1nc2cc(Oc3cccc(Cl)c3Cl)c(Cl)cc2[nH]1`, the Potency entry in assay [1], in assay [6], in [7], in assay [8] and in [9] was “inactive” throughout. The Potency was 10.6 µM (active) in assay [2], 29.8 µM (active) in assay [3], 2.11 µM (active) in assay [4] and 1.68 µM (active) in assay [5].

In the case of `COc1cc([C@@H]2c3cc4c(cc3C(O[C@@H]3O[C@@H]5CO[C@@H](C)O[C@H]5[C@H](O)[C@H]3O)C3COC(=O)[C@@H]32)OCO4)cc(OC)c1OP(=O)(O)O` (stereo partly specified), in [1], the Potency is 2.66 µM (active) and 6.68 µM (active). In addition, the Potency entry in [2], in [3], in assay [4], in assay [5], in assay [6] and in assay [7] was “inactive” each time. For the same compound, the Potency result in assay [8] and in assay [9] was “inactive” in each case.

With `O=P(O)(O)OC[C@H]1O[C@](O)(COP(=O)(O)O)[C@@H](O)[C@@H]1O`, the Potency result in assay [1], in assay [2], in assay [3], in [4], in assay [5] and in assay [6] was “inactive” throughout. Besides, the Potency entry in assay [7], in [8] and in [9] was “inactive” in each case.

For the compound `O=C(Cn1c(=O)sc2ccc(Cl)cc21)N1CCN(CCO)CC1`, the Potency entry in assay [1], in assay [2], in assay [3], in [4], in assay [5] and in assay [6] was “inactive” throughout. The Potency entry in assay [7], in [8] and in [9] was “inactive” throughout.

Consider `CC1(C)S[C@@H]2[C@H](NC(=O)Cc3ccccc3)C(=O)N2[C@H]1C(=O)O`, for which the Potency result in assay [1], in assay [2], in [3], in [4], in [5] and in assay [6] was “inactive” in each case. Further, the Potency entry in assay [7], in assay [8] and in assay [9] was “inactive” throughout.

Turning to `C=CCCCCCCCCC(=O)OC`, the Potency entry in assay [1], in assay [2], in assay [3], in assay [4], in assay [5] and in assay [6] was “inactive” throughout. Also, the Potency entry in assay [7], in assay [8] and in [9] was “inactive” throughout.

As to `Cc1ccc(C2(O)CCN(CCCC(=O)c3ccc(F)cc3)CC2)cc1`, the Potency result in assay [1], in assay [2], in assay [3], in assay [4], in assay [5] and in assay [6] was “inactive” each time. Further, the Potency entry in assay [7], in [8] and in assay [9] was “inactive” throughout.

As to `Nc1ncnc2c1ncn2CCOCP(=O)(O)O`, the Potency result in [1], in assay [2], in assay [3], in [4], in [5] and in assay [6] was “inactive” in each case. For the same compound, the Potency result in assay [7], in assay [8] and in [9] was “inactive” in each case.

Regarding `OC[C@H]1OC([S-])[C@H](O)[C@@H](O)[C@@H]1O.[Au+]` (stereo partly specified), the Potency entry in [1], in [2], in assay [3], in assay [4], in assay [5] and in assay [6] was “inactive” in each case. Further, the Potency entry in [7], in assay [8] and in [9] was “inactive” throughout.

Take `C=C[C@]1(C)C[C@@H](OC(=O)CSCCN(CC)CC)[C@]2(C)[C@H](C)CC[C@]3(CCC(=O)[C@H]32)[C@@H](C)[C@@H]1O`: the Potency result in [1], in assay [2], in [3], in [4], in [5] and in assay [6] was “inactive” throughout. Moreover, the Potency entry in [7], in assay [8] and in [9] was “inactive” each time.

Regarding `C=C1CC2C3CCC4=CC(=O)C=C[C@]4(C)[C@@]3(F)[C@@H](O)C[C@]2(C)[C@@]1(O)C(=O)COC(C)=O` (stereo partly specified), the Potency entry in assay [1], in [2], in [3], in assay [4], in [5] and in [6] was “inactive” throughout. Moreover, the Potency entry in [7], in [8] and in [9] was “inactive” each time.

Regarding `CCCCCCCCCCCCCCCCCC(=O)OCCO`, the Potency result in assay [1], in assay [2], in assay [3], in assay [4], in [5] and in assay [6] was “inactive” in each case. Further, the Potency result in assay [7], in assay [8] and in [9] was “inactive” each time.

Turning to `CC(=O)Nc1c(I)c(C(=O)O)c(I)c(N(C)C(C)=O)c1I`, the Potency result in assay [1], in [2], in [3], in [4], in assay [5] and in assay [6] was “inactive” throughout. For the same compound, the Potency result in assay [7], in [8] and in assay [9] was “inactive” in each case.
